Results taken from PubChem BioAssay (EPA / NIEHS).
Activity calls are given as the source filed them. Rule for the calls: active = hit-call score of the fitted dose curve at least 0.9, where 1 is the maximum; inactive = score below 0.9.

read-out: not listed separately; assay: BSK_CASM3C_Proliferation: Cell Proliferation Assessment in the BioMAP Diversity Plus: CASM3C Assay (AID 2283047); settings: primary human coronary artery smooth muscle cells;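 note: sulforhodamine B total protein stain as relative cell number at 560 nm; sub-confluent cells exposed 48 h before staining; fitted both ways against DMSO so gain or loss of cell number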

SMILES	outcome	AC50
c1ccc2ncccc2c1	inactive	–
CC(C)c1nnc2ccc(-c3ocnc3-c3cc(F)ccc3F)cn12	inactive	–
CCCCCCCCN(C)C	inactive	–
O=C(NO)C1(NS(=O)(=O)c2ccc(Oc3ccc(F)cc3)cc2)CCOCC1	inactive	–
O=C(O)[C@H](O)[C@@H](O)C(=O)O	inactive	–
CC(C)CCCCCCOC(=O)C1CCCCC1C(=O)OCCCCCCC(C)C (stereo unspecified)	inactive	–
NC(=O)NN=Cc1ccc([N+](=O)[O-])o1	inactive	–
OCc1ccccc1	inactive	–
OC(CCl)CCl	inactive	–
NC(=O)N(O)[C@@H]1COc2cc(OCc3ccccc3)ccc21	inactive	–
Cc1ncc([C@@H](CCCCCCc2ccc3c(n2)NCCC3)CC(=O)O)cn1	–	3.97 µM (active)
CCCCCCCCCCCCCCCCOS(=O)(=O)O	inactive	–
COc1cc(C(C)C)c2c(c1)S(=O)(=O)N(COc1cc(=O)n3cccc(OCCN4CCCCC4)c3n1)C2=O	–	6.18 µM (active)
CC(=O)c1ccccc1	inactive	–
CCCCOC(=O)c1ccccc1	inactive	–
Cc1nc(-c2ccccn2)ncc1C(=O)Nn1cc(C)c2cc(F)ccc21	–	22.6 µM (active)
CC[C@H](C)C(=O)O[C@H]1C[C@H](O)C=C2C=C[C@H](C)[C@H](CC[C@@H](O)C[C@@H](O)CC(=O)O)[C@H]21	inactive	–
C=CCc1cc(S(=O)(=O)c2ccc(O)c(CC=C)c2)ccc1O	–	14.3 µM (active)
CCc1ccc(O)c(C(C)(C)C)c1	–	20 µM (active)
OCCC(F)(F)C(F)(F)C(F)(F)C(F)(F)F	inactive	–
OCc1c[nH]c2ccccc12	inactive	–
CCCCCCOC(=O)CC(CC(=O)OCCCCCC)(OC(=O)CCC)C(=O)OCCCCCC	inactive	–
OCCOCCOCCO	inactive	–
CCc1cccc(CC)c1N	inactive	–
COCc1nnc(-c2ccc[n+]([O-])c2)n1-c1c(Cl)c(Cl)cc2[nH]c(=O)c(=O)[nH]c12	inactive	–
NC(=O)N1c2ccccc2C=Cc2ccccc21	inactive	–
FC(F)=C(F)C(F)(F)C(F)(F)C(F)(F)C(F)(F)C(F)(F)C(F)(F)F	inactive	–

read-out: Monokine induced gamma interferon (MIG), CXCL9 (gene 4283); assay: BSK_CASM3C_MIG: BioMAP Diversity Plus: CASM3C Assay for Monokine induced gamma interferon (MIG) Biomarker Activity (AID 2283048); settings: primary human coronary artery smooth muscle cells; actives raise or lower the signal;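 note: MIG protein level measured by ELISA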

SMILES	outcome	AC50
c1ccc2ncccc2c1	inactive	–
CC(C)c1nnc2ccc(-c3ocnc3-c3cc(F)ccc3F)cn12	inactive	–
CCCCCCCCN(C)C	inactive	–
O=C(NO)C1(NS(=O)(=O)c2ccc(Oc3ccc(F)cc3)cc2)CCOCC1	inactive	–
O=C(O)[C@H](O)[C@@H](O)C(=O)O	inactive	–
CC(C)CCCCCCOC(=O)C1CCCCC1C(=O)OCCCCCCC(C)C (stereo unspecified)	inactive	–
NC(=O)NN=Cc1ccc([N+](=O)[O-])o1	inactive	–
OCc1ccccc1	inactive	–
OC(CCl)CCl	inactive	–
NC(=O)N(O)[C@@H]1COc2cc(OCc3ccccc3)ccc21	inactive	–
Cc1ncc([C@@H](CCCCCCc2ccc3c(n2)NCCC3)CC(=O)O)cn1	inactive	–
CCCCCCCCCCCCCCCCOS(=O)(=O)O	inactive	–
COc1cc(C(C)C)c2c(c1)S(=O)(=O)N(COc1cc(=O)n3cccc(OCCN4CCCCC4)c3n1)C2=O	inactive	–
CC(=O)c1ccccc1	inactive	–
CCCCOC(=O)c1ccccc1	inactive	–
Cc1nc(-c2ccccn2)ncc1C(=O)Nn1cc(C)c2cc(F)ccc21	inactive	–
CC[C@H](C)C(=O)O[C@H]1C[C@H](O)C=C2C=C[C@H](C)[C@H](CC[C@@H](O)C[C@@H](O)CC(=O)O)[C@H]21	inactive	–
C=CCc1cc(S(=O)(=O)c2ccc(O)c(CC=C)c2)ccc1O	–	31.4 µM (active)
CCc1ccc(O)c(C(C)(C)C)c1	inactive	–
OCCC(F)(F)C(F)(F)C(F)(F)C(F)(F)F	inactive	–
OCc1c[nH]c2ccccc12	inactive	–
CCCCCCOC(=O)CC(CC(=O)OCCCCCC)(OC(=O)CCC)C(=O)OCCCCCC	inactive	–
OCCOCCOCCO	inactive	–
CCc1cccc(CC)c1N	inactive	–
COCc1nnc(-c2ccc[n+]([O-])c2)n1-c1c(Cl)c(Cl)cc2[nH]c(=O)c(=O)[nH]c12	inactive	–
NC(=O)N1c2ccccc2C=Cc2ccccc21	inactive	–
FC(F)=C(F)C(F)(F)C(F)(F)C(F)(F)C(F)(F)C(F)(F)C(F)(F)F	inactive	–

read-out: serum amyloid A (SAA), SAA1 (gene 6288); assay: BSK_CASM3C_SAA: BioMAP Diversity Plus: CASM3C Assay for serum amyloid A (SAA) Biomarker Activity (AID 2283049); settings: primary human coronary artery smooth muscle cells; actives raise or lower the signal;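 note: SAA protein level quantified by ELISA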

SMILES	outcome	AC50
c1ccc2ncccc2c1	inactive	–
CC(C)c1nnc2ccc(-c3ocnc3-c3cc(F)ccc3F)cn12	inactive	–
CCCCCCCCN(C)C	inactive	–
O=C(NO)C1(NS(=O)(=O)c2ccc(Oc3ccc(F)cc3)cc2)CCOCC1	inactive	–
O=C(O)[C@H](O)[C@@H](O)C(=O)O	inactive	–
CC(C)CCCCCCOC(=O)C1CCCCC1C(=O)OCCCCCCC(C)C (stereo unspecified)	inactive	–
NC(=O)NN=Cc1ccc([N+](=O)[O-])o1	inactive	–
OCc1ccccc1	inactive	–
OC(CCl)CCl	inactive	–
NC(=O)N(O)[C@@H]1COc2cc(OCc3ccccc3)ccc21	inactive	–
Cc1ncc([C@@H](CCCCCCc2ccc3c(n2)NCCC3)CC(=O)O)cn1	inactive	–
CCCCCCCCCCCCCCCCOS(=O)(=O)O	inactive	–
COc1cc(C(C)C)c2c(c1)S(=O)(=O)N(COc1cc(=O)n3cccc(OCCN4CCCCC4)c3n1)C2=O	inactive	–
CC(=O)c1ccccc1	inactive	–
CCCCOC(=O)c1ccccc1	inactive	–
Cc1nc(-c2ccccn2)ncc1C(=O)Nn1cc(C)c2cc(F)ccc21	inactive	–
CC[C@H](C)C(=O)O[C@H]1C[C@H](O)C=C2C=C[C@H](C)[C@H](CC[C@@H](O)C[C@@H](O)CC(=O)O)[C@H]21	inactive	–
C=CCc1cc(S(=O)(=O)c2ccc(O)c(CC=C)c2)ccc1O	–	28.3 µM (active)
CCc1ccc(O)c(C(C)(C)C)c1	inactive	–
OCCC(F)(F)C(F)(F)C(F)(F)C(F)(F)F	inactive	–
OCc1c[nH]c2ccccc12	inactive	–
CCCCCCOC(=O)CC(CC(=O)OCCCCCC)(OC(=O)CCC)C(=O)OCCCCCC	inactive	–
OCCOCCOCCO	inactive	–
CCc1cccc(CC)c1N	inactive	–
COCc1nnc(-c2ccc[n+]([O-])c2)n1-c1c(Cl)c(Cl)cc2[nH]c(=O)c(=O)[nH]c12	inactive	–
NC(=O)N1c2ccccc2C=Cc2ccccc21	inactive	–
FC(F)=C(F)C(F)(F)C(F)(F)C(F)(F)C(F)(F)C(F)(F)C(F)(F)F	inactive	–
